Results filed as inconclusive are left out. Values without a mark were called inactive. Active and inactive are the calls of the source. The call rests on the fitted dose curve; in most records, active means well fitted cell-killing curve with a large enough effect; inconclusive means small, poorly fitted or top-dose-only effect, or effect the other way; inactive means no such curve, though single readings can be large or run the other way.
Potency means the concentration at half of the fitted maximal effect.

This assay in a line: Viability qHTS for spleen associated tyrosine kinase inhibitor (SYKi) drug resistant MV4-11 cells (AID 1963824). Further: nearly all actives have a fitted effect of over 35% in size. The following applies: SYKi-resistant MV4-11 viability, CellTiter-Glo, 72 h; series mostly up to 45 µM; viability, % of control: at the top concentration. The method in brief: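 SYK-inhibitor-resistant MV4-11 AML cells were seeded at 500 per well onto compound and cultured 72 hours (37 °C, 5% CO2). CellTiter-Glo was then added, and after 10 min at room temperature, luminescence gave viability.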
For the compound `O=C(NO)c1ccc(CC(=O)N(CCO)c2ccccc2)cc1`, the Potency was 16.4 µM (active).
Consider `CN(C/C=C/c1ccccc1)Cc1cccc2ccccc12`, for which the “viability, % of control” value was 55.1%.
With `CN(C)CC1CCn2cc(c3ccccc32)C2=C(C(=O)NC2=O)c2cn(c3ccccc23)CCO1` (configuration not stated), the Potency was 0.411 µM (active).
As for `O=C(Nc1ccc(-n2nc(C(F)(F)F)cc2C(F)(F)F)cc1)c1ccncc1F`, the Potency was 10.3 µM (active).
As to `CS(=O)(=O)c1ccc([C@H](CC2CCCC2)C(=O)Nc2nccs2)cc1`, the Potency is 13 µM (active).
For the compound `COC(=O)C1(C)c2[nH]c3ccccc3c2CCN1C(=O)CCl` (configuration not stated), the Potency was 2.91 µM (active).
Turning to `O=C(/C=C/c1ccc(O)cc1)OC[C@H]1O[C@@H](OC(=O)/C=C/c2ccccc2)[C@H](O)[C@@H](O)[C@@H]1O`, the “viability, % of control” value was 87.9% [at 17.3 µM].
On to `CC(C)(O)/C=C/C(=O)[C@](C)(O)[C@H]1[C@H](O)C[C@@]2(C)[C@@H]3CC=C4[C@@H](C[C@H](O[C@@H]5O[C@H](CO)[C@@H](O)[C@H](O)[C@H]5O)C(=O)C4(C)C)[C@]3(C)C(=O)C[C@]12C`, for which the Potency was 6.11 µM (active).
Consider `COc1cc(/C=C/c2cc(O)cc(O[C@@H]3O[C@H](CO)[C@@H](O)[C@H](O)[C@H]3O)c2)ccc1O`, for which the “viability, % of control” value is 65.7% [at 17.3 µM].
Same read-out and setting: under `O=C1CC2(CCCC2)[C@H](O)C(=O)N1CCCCN1CCN(c2ncccn2)CC1` stands 75.7%; under `CC(=O)N[C@@H](C(=O)O[C@H]1CCC(C)(C)[C@@H]2CCC3=C(COC3=O)[C@@]12C)C(C)C`, 74.2%.
With `C/C=C(\C)C(=O)O[C@@H]1[C@@H](C)[C@]2(O)[C@@H]3C=C(C)C(=O)[C@H]3CC(CO)=C[C@H]2C2C(C)(C)[C@@]21OC(=O)C(C)CC` (some centres not stated), the Potency was 0.448 µM (active).
